Source: PubChem (NMMLSC)
An excerpt weighted towards active compounds, which were near 3.5% of everything screened.
Anthrax LF prot: Bacillus anthracis LF protease inhibitors, primary screen, biochemical, multiplex microsphere, MLPCN library | inhibition, % at 10 µM | Lethal factor (Bacillus anthracis), P15917 | multiplex microsphere protease cleavage assay | 360,000 tested, 0.12% active | AID 588501, 2011; also: plate controls were buffer without enzyme for full effect and enzyme alone for no effect
Target sequence (P15917 whole entry, looked up): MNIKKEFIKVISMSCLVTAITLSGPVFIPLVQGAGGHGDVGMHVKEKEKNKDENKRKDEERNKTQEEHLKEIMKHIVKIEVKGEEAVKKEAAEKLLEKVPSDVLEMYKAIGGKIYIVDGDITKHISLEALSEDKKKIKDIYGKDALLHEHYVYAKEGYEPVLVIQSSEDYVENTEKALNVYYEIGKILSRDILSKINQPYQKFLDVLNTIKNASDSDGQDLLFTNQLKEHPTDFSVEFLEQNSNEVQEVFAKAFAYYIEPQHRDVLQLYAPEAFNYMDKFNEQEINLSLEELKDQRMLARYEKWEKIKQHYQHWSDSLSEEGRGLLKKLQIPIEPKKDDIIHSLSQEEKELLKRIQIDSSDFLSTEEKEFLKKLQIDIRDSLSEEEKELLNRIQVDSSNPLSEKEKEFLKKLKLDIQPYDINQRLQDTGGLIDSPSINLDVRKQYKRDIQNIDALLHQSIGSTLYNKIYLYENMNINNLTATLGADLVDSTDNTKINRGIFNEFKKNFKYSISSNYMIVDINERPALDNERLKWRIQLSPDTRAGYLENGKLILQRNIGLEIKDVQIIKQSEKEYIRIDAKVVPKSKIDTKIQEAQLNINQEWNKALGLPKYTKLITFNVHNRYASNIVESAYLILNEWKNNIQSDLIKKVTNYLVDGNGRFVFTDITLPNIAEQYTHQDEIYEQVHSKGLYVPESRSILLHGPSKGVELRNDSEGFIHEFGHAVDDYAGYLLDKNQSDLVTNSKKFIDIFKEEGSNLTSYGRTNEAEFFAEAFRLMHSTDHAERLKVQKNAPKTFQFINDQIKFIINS
Autofluor counter: flagged as autofluorescent in microsphere protease counterscreen | compound autofluorescence counterscreen, microsphere flow cytometry; active compounds read high | fluorescence intensity (no concentration beside the values) | 360,000 tested, 3.1% active; in the data active = fluorescence intensity above about 16000; inconclusive = no clear call, values can overlap the other calls
BoNT-A LC inh2: BoNT/A light chain protease inhibitors, primary screen, biochemical, flow cytometry, MLPCN library. Botulinum neurotoxin type A light chain protease (Clostridium botulinum A str. ATCC 3502). multiplex microsphere protease substrate cleavage. inhibition, % at 10 µM. 360,000 tested, 0.17% active; also: plate controls were buffer without enzyme for full effect and enzyme alone for no effect
BoNT F protease: BoNT/F light chain protease inhibitors, primary screen, biochemical, flow cytometry, MLPCN library; Botulinum neurotoxin type F light chain protease (Clostridium botulinum); AID 588497, 2011; 360,000 tested, 0.22% active; Multiplex microsphere protease cleavage assay; inhibition, % at 10 µM; in the data active = inhibition above about 35%, passing the limit was not always enough; inconclusive = no clear call, values can overlap the other calls; also: plate controls were buffer without enzyme for full effect and enzyme alone for no effect
* = called active by the depositor; ? = inconclusive. Rule as the data show it, unless noted: active = inhibition above about 30%; inconclusive = no clear call, values can overlap the other calls; inactive = below that.

SMILES	Anthrax LF prot	Autofluor counter	BoNT-A LC inh2	BoNT F protease
CCOc1ccccc1N=Nc1c(C)[nH]n(C(N)=S)c1=O	-1	3759	3	56*
CC(=O)/C(N=Nc1cccc(C(F)(F)F)c1)=C(\C)O	-2	4434	0	-1
Cn1c(SCC(=O)NCC2CCCO2)ncc(C(=O)Nc2ccc(Cl)cc2)c1=O (stereo not drawn)	2	6019	0	14
Cc1ccc(NC(=O)Cc2nnc(SCC(=O)Nc3ccccc3)n2C)cc1	-2	8363	0	-9
O=C(Nc1ccccc1)C1CCCCC1	-1	21764*	?	-1
CCCC(=O)C1=C(O)C(C(=O)OC)C(C)(C)CC1=Nc1ccc(N)cc1 (stereo not drawn)	0	21083*	4	9
CCOc1ccc(NC(=O)CSc2nc3ccccc3c(=O)n2CCCC(=O)N2CCCC2)cc1	9	8625	1	5
O=C(Cc1cccc(C(F)(F)F)c1)NCc1ccc(Cl)cc1	0	2705	0	0
Cn1c(SCCCC(=O)c2ccccc2)nnc1-c1ccncc1	2	19499*	?	2
COC(=O)c1[nH]c(C)c(/C(O)=C2\C(=O)C(=O)N(CCN(C)C)C2c2cccs2)c1C (stereo not drawn)	-5	20496*	1	-2
CC(C)/C=C1\CC/C(=C\c2ccc(N(C)C)cc2)C1=O	16	6586	34*	9
CCN(CC)c1ccc(C(=O)c2ccccc2C(=O)O)c(O)c1	-2	23518*	?	-5
CC1CCCN(C/C=C/c2ccccc2[N+](=O)[O-])C1 (stereo not drawn)	-4	20230*	1	0
COc1ccc(N(CC(O)CN2CCCCC2)S(=O)(=O)c2ccc(C)cc2)cc1 (stereo not drawn)	-13	20804*	?	4
CCOC(=O)C1C(=O)NC(c2ccccc2)=NC1c1ccc(Cl)cc1 (stereo not drawn)	-2	22764*	2	1
Cc1ccc(-n2nc3c(=O)n(CCCC(=O)NCCc4ccccc4C)nc(C)c3c2C)cc1	2	5463	0	7
O=C(Cn1nc(-c2ccccc2)ccc1=O)Nc1ccc(N2CCN(C(=O)c3ccccc3)CC2)cc1	-1	22910*	1	0
COc1ccc(CNC(=O)C(=O)NCC2OCCN2S(=O)(=O)c2ccccc2)cc1 (stereo not drawn)	0	6225	2	-2
CCCSc1nc(-c2ccccc2)cc(C(F)(F)F)c1C#N	-3	19871*	10	10
CCOc1ccc(C2=Nn3c(nnc3-c3ccccc3OC)SC2)cc1	0	22729*	1	1
O=C(NCc1cccs1)c1nc2c(nnn2Cc2ccc(F)cc2)c(=O)[nH]1	-2	16259*	0	0
COc1ccc(-n2cccc2C=O)cc1OC	-2	22117*	?	-2
Cc1cc(C)c(C)c(S(=O)(=O)NCC(=O)Nc2ccccc2F)c1C	-3	7008	-5	-1
Cc1cccc2cc(C(c3nnnn3Cc3ccccc3)N3CCCc4ccccc43)c(=O)[nH]c12 (stereo not drawn)	5	23808*	?	2
Cc1c(C(=O)Nc2ccncc2)oc2ccccc12	-7	5119	0	-4
SMILES	Anthrax LF prot	Autofluor counter	BoNT-A LC inh2	BoNT F protease
O=C(CCC1CCCC1)NNC(=O)c1cccc(Cl)c1	-2	5772	-2	-12
O=C(COc1ccc([N+](=O)[O-])cc1)Nc1ccccc1C(=O)NC1CC1	-5	?	-2	-11
CCC(=O)Nc1ccc2c(c1)ncn2-c1ccccc1	0	21985*	-8	-10
CC1CCN(C(=O)CSc2nnc(CN3CCOCC3)n2-c2ccccc2)CC1	0	21833*	-3	-4
COc1cccc(NC(=O)CN2CCC(C)CC2)c1	0	22557*	?	0
CC(C)N(C)C1CCN(C(=O)Nc2ccc(Cl)cc2)CC1	-6	23132*	-3	-5
CN(C(=O)c1cccc(NC(=O)Cc2ccc(NC(=O)C3CCCN(C(=O)CCc4ccccc4)C3)cc2)c1)C1CCCCC1 (stereo not drawn)	-4	4424	0	-4
O=c1c2nnn(Cc3ccc(Cl)cc3)c2ncn1Cc1ccc(F)cc1	-1	22862*	1	-2
Clc1ccccc1OCCCCN1CCCC1	-5	20741*	9	7
COc1cccc(NC(=O)c2cnsn2)c1	-4	17160*	-2	-2
COc1cccc(OCCNS(=O)(=O)c2ccccc2[N+](=O)[O-])c1	-11	3573	0	1
COc1ccc(OC)c(NC(=O)c2cc3ccccc3o2)c1	-4	3336	0	-32
COc1ccccc1OCC(=O)Nc1ccc(C(N)=O)cc1	-1	21458*	-2	-2
CC(=O)c1c(C(C)=O)c(C)n(NC(=O)c2cccnc2)c1C	0	8128	-1	-3
COc1ccccc1-c1ccc(=O)n(CC(=O)NC(C)(C)C)n1	-1	16772*	?	-6
Cc1ccc(N2C(=O)NC(=O)C3(Cc4ccccc4N4CCCC43)C2=O)cc1 (stereo not drawn)	2	19892*	?	2
O=C(Nc1ccc(F)cc1)Nc1ccc(Cl)cn1	-2	18496*	3	5
COc1ccc2ccccc2c1CN1CCN(Cc2ccccc2)CC1	-7	5884	-1	-6
CC(=O)CC(=O)NC1CCc2ccccc21 (stereo not drawn)	4	3157	0	5
C/C(N)=C(/C#N)C(=O)COC(=O)COc1ccc(Cl)cc1C	-3	21745*	0	2
O=C(NCc1ccccc1)NC1(C(=O)Nc2ccc3c(c2)OCCO3)CCCCC1	0	22030*	3	6
Cc1cc(C(=O)N2CCN(C(c3ccccc3)c3ccccc3)CC2)no1	-2	23268*	-3	-5
COc1ccc2c(c1)C1NC(=S)NC(C)(O2)C1C(=O)Nc1ccc(C)cc1C (stereo not drawn)	1	2082	4	40*
Cc1cc(/C=C(\C#N)C(=O)Nc2ccc(F)cc2)c(C)n1-c1ccc(N2CCOCC2)c([N+](=O)[O-])c1	-6	22759*	0	0
COc1cccc(/C=N/Nc2ncnc3scc(-c4ccccc4)c23)c1OC	0	21674*	2	-2
SMILES	Anthrax LF prot	Autofluor counter	BoNT-A LC inh2	BoNT F protease
Cc1ccc(-c2nnc(-c3ccncc3)n2-c2ccc(C)cc2)cc1	-2	21828*	?	0
CCOC(=O)Cn1c(=O)oc2cc(S(=O)(=O)N(CCN(C)C)Cc3ccccc3)ccc21	-5	23509*	-2	-4
CCn1c(Cc2ccccc2)nnc1SCC(=O)Nc1cc(C)on1	-4	21460*	3	3
COc1cc2c(cc1OC)CN(C(C)C(=O)Nc1ccc(NC(C)=O)cc1)CC2 (stereo not drawn)	-5	17392*	-4	-8
COc1cccc(N/C(SC)=C(/C#N)C(=O)NCc2cccs2)c1	-4	3486	-1	-6
CCn1c(SCC(=O)N2CCCC(C)C2)nnc1-c1ccc(S(=O)(=O)N2CCN(C)CC2)cc1 (stereo not drawn)	-6	5786	0	-2
